From PubChem BioAssay AID1159580 (chemical genetic matrix, 2015)
Screen size: about 5,500 compounds; about 2,000 (36%) were called active. Not shown: some 18% with an inconclusive outcome. Cut-off read from the data, not from the text of the source: active = normalized growth mostly below about 0.91 (no sharp cut-off); inconclusive = no clear call, values can overlap the other calls; inactive = mostly above about 0.92. The list shows a part of the results.

Assay: chemical genetic growth profiling, strain panel (AID 1159580);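 note: tested at 20 µM; growth read once vehicle control cultures reached saturation at 30 °C; 1 = growth at the plate median or of vehicle wells; lower values mean less growth of the strain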
Details: S. cerevisiae deletion strains, growth OD

Measured: normalized growth

COc1cc2c(cc1OC)-c1c(oc3c4c(ccc3c1=O)OC(C(C)C)C4)CO2 (stereo unspecified)
inactive: locus YAL013W, strain DEP1, hits give low values 1.01 | locus YBR021W, strain FUR4, hits give low values 1.06 | locus YBR229C, strain ROT2, hits give low values 1.01 | locus YCL029C, strain bik1, hits give low values 0.99 | locus YDL035C, strain GPR1, hits give low values 1.05 | locus YDL074C, strain BRE1, hits give low values 1.06 | locus YDL101C, strain DUN1, hits give low values 0.981 | locus YDL134C, strain PPH21, hits give low values 0.983 | locus YDL185W, strain tfp1, hits give low values 0.942 | locus YDL192W, strain arf1, hits give low values 1.01 | locus YDR101C, strain arx1, hits give low values 1.04 | locus YDR162C, strain NBP2, hits give low values 0.978 | locus YDR318W, strain mcm21, hits give low values 0.973 | locus YDR388W, hits give low values 0.982 | locus YDR502C, strain sam2, hits give low values 0.978 | locus YER110C, hits give low values 0.989 | locus YER155C, strain BEM2, hits give low values 0.997 | locus YER167W, strain BCK2, hits give low values 1.01 | locus YGL078C, strain dbp3, hits give low values 0.938 | locus YGL086W, strain mad1, hits give low values 0.983 | locus YGL248W, strain PDE1, hits give low values 0.988 | locus YGR078C, strain PAC10, hits give low values 0.982 | locus YGR135W, strain pre9, hits give low values 0.923 | locus YGR252W, strain gcn5, hits give low values 1.03 | locus YHR079C, strain IRE1 (second series), hits give low values 0.969 | locus YHR094C, strain hxt1, hits give low values 0.979 | locus YHR129C, strain ARP1, hits give low values 1 | locus YHR200W, strain rpn10, hits give low values 0.985 | locus YIL066C, strain RNR3, hits give low values 1.03 | locus YIL073C, strain SPO22, hits give low values 0.942 | locus YIL125W, strain kgd1, hits give low values 0.984 | locus YIR030C, strain dcg1, hits give low values 0.968 | locus YJL095W, strain BCK1, hits give low values 0.965 | locus YJL134W, strain LCB3, hits give low values 1 | locus YJL168C, strain set2, hits give low values 0.979 | locus YJL187C, strain SWE1 (second series), hits give low values 0.974 | locus YJR075W, strain HOC1, hits give low values 0.971 | locus YKL009W, strain mrt4, hits give low values 1.02 | locus YKL068W, hits give low values 0.98 | locus YKL085W, strain MDH1 (second series), hits give low values 0.973 | locus YKL085W, strain MDH1, hits give low values 0.973 | locus YKL190W, strain CNB1, hits give low values 0.992 | locus YKR001C, strain vps1, hits give low values 1.01 | locus YLR039C, strain RIC1, hits give low values 0.998 | locus YLR058C, strain SHM2, hits give low values 1 | locus YLR102C, strain apc9, hits give low values 0.988 | locus YLR268W, strain sec22, hits give low values 1.04 | locus YLR330W, strain CHS5, hits give low values 0.998 | locus YLR342W, strain FKS1 (second series), hits give low values 1.1 | locus YLR371W, strain rom2, hits give low values 0.982 | locus YLR418C, strain cdc73, hits give low values 0.981 | locus YML016C, strain PPZ1, hits give low values 0.989 | locus YML032C, strain rad52, hits give low values 1.01 | locus YML124C, strain tub3, hits give low values 0.971 | locus YMR078C, strain ctf18, hits give low values 0.962 | locus YMR223W, strain ubp8, hits give low values 0.979 | locus YMR263W, strain SAP30, hits give low values 0.984 | locus YMR307W, strain GAS1, hits give low values 1.15 | locus YNL067W, strain RPL9B, hits give low values 0.964 | locus YNL153C, strain GIM3, hits give low values 0.963 | locus YNL233W, strain BNI4, hits give low values 0.984 | locus YNL250W, strain rad50, hits give low values 0.93 | locus YNL271C, strain bni1, hits give low values 0.958 | locus YNL298W, strain CLA4, hits give low values 0.979 | locus YNL307C, strain MCK1, hits give low values 0.985 | locus YNR052C, strain pop2, hits give low values 0.962 | locus YOL006C, strain TOP1, hits give low values 1.17 | locus YOL012C, strain htz1 0.827 | locus YOL147C, strain pex11, hits give low values 0.973 | locus YOR061W, strain CKA2, hits give low values 1.02 | locus YOR069W, strain VPS5, hits give low values 0.996 | locus YOR136W, strain idh2, hits give low values 0.965 | locus YOR144C, strain elg1, hits give low values 1 | locus YOR184W, strain ser1, hits give low values 1.08 | locus YOR316C, strain cot1, hits give low values 0.97 | locus YPL241C, strain CIN2, hits give low values 0.986 | locus YPR119W, strain clb2, hits give low values 0.966 | locus YPR141C, strain kar3, hits give low values 0.954 | locus YPR163C, strain tif3, hits give low values 0.988 | locus YPR167C, strain met16, hits give low values 0.973 | strain wtn01, hits give low values 1.03
